PubChem BioAssay AID1159580 (chemical genetic matrix, 2015)
“And” between values parts separate entries of the source, which are not always exact repeats. Identical values can stand only once. Screen size: about 5,500 compounds; about 2,000 (36%) were called active. Inconclusive results (about 18%) are left out. Rule as the data show it: active = normalized growth mostly below about 0.91 (no sharp cut-off); inconclusive = no clear call, values can overlap the other calls; inactive = mostly above about 0.92. This is one part of the list.

Test: chemical genetic growth profiling, strain panel (AID 1159580);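 also: tested at 20 µM; growth read once vehicle control cultures reached saturation at 30 °C; 1 = growth at the plate median or of vehicle wells; lower values mean less growth of the strain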
Settings: growth OD

Measured: normalized growth

Cc1cc(O)ccc1Cl
inactive: S. cerevisiae deletion strains, locus YAL026C, strain drs2, hits give low values 1.01 | S. cerevisiae deletion strains, locus YAL030W, strain snc1, hits give low values 1.02 | S. cerevisiae deletion strains, locus YBL061C, strain skt5, hits give low values 0.992 | S. cerevisiae deletion strains, locus YBR009C, strain hhf1, hits give low values 0.999 | S. cerevisiae deletion strains, locus YBR021W, strain FUR4, hits give low values 1.02 | S. cerevisiae deletion strains, locus YBR023C, strain chs3, hits give low values 1.01 | S. cerevisiae deletion strains, locus YBR171W, strain sec66, hits give low values 0.997 | S. cerevisiae deletion strains, locus YBR229C, strain ROT2, hits give low values 1 | S. cerevisiae deletion strains, locus YBR231C, strain swc5, hits give low values 0.993 | S. cerevisiae deletion strains, locus YBR279W, strain paf1, hits give low values 1.02 | S. cerevisiae deletion strains, locus YCL011C, strain gbp2, hits give low values 1.01 | S. cerevisiae deletion strains, locus YCL016C, strain dcc1, hits give low values 1.01 | S. cerevisiae deletion strains, locus YCL029C, strain bik1, hits give low values 0.983 | S. cerevisiae deletion strains, locus YCL069W, strain vba3, hits give low values 1.02 | S. cerevisiae deletion strains, locus YCR088W, strain abp1, hits give low values 1.01 | S. cerevisiae deletion strains, locus YDL005C, strain med2, hits give low values 1.02 | S. cerevisiae deletion strains, locus YDL035C, strain GPR1, hits give low values 0.955 | S. cerevisiae deletion strains, locus YDL040C, strain nat1, hits give low values 1 | S. cerevisiae deletion strains, locus YDL074C, strain BRE1, hits give low values 0.987 | S. cerevisiae deletion strains, locus YDL101C, strain DUN1, hits give low values 1.03 | S. cerevisiae deletion strains, locus YDL185W, strain tfp1, hits give low values 0.986 | S. cerevisiae deletion strains, locus YDL192W, strain arf1, hits give low values 1 | S. cerevisiae deletion strains, locus YDR001C, strain nth1, hits give low values 1.01 | S. cerevisiae deletion strains, locus YDR069C, strain doa4, hits give low values 1.03 | S. cerevisiae deletion strains, locus YDR101C, strain arx1, hits give low values 0.992 | S. cerevisiae deletion strains, locus YDR162C, strain NBP2, hits give low values 0.986 | S. cerevisiae deletion strains, locus YDR297W, strain sur2, hits give low values 1.03 | S. cerevisiae deletion strains, locus YDR318W, strain mcm21, hits give low values 0.993 | S. cerevisiae deletion strains, locus YDR334W, strain swr1, hits give low values 1.02 | S. cerevisiae deletion strains, locus YDR335W, strain msn5, hits give low values 1 | S. cerevisiae deletion strains, locus YDR388W, hits give low values 1 | S. cerevisiae deletion strains, locus YDR392W, strain spt3, hits give low values 0.944 | S. cerevisiae deletion strains, locus YDR502C, strain sam2, hits give low values 0.974 | S. cerevisiae deletion strains, locus YEL003W, strain gim4, hits give low values 1.01 | S. cerevisiae deletion strains, locus YEL037C, strain rad23, hits give low values 1.01 | S. cerevisiae deletion strains, locus YEL061C, strain CIN8 (second series), hits give low values 1.01 | S. cerevisiae deletion strains, locus YEL061C, strain CIN8, hits give low values 0.999 | S. cerevisiae deletion strains, locus YER015W, strain faa2, hits give low values 0.993 | S. cerevisiae deletion strains, locus YER016W, strain bim1, hits give low values 0.994 | S. cerevisiae deletion strains, locus YER110C, hits give low values 1.01 | S. cerevisiae deletion strains, locus YER111C, strain swi4, hits give low values 1.01 | S. cerevisiae deletion strains, locus YER155C, strain BEM2 (second series), hits give low values 0.991 | S. cerevisiae deletion strains, locus YER155C, strain BEM2, hits give low values 1 | S. cerevisiae deletion strains, locus YER167W, strain BCK2, hits give low values 0.997 | S. cerevisiae deletion strains, locus YFR010W, strain ubp6, hits give low values 1 | S. cerevisiae deletion strains, locus YGL078C, strain dbp3, hits give low values 0.981 | S. cerevisiae deletion strains, locus YGL086W, strain mad1, hits give low values 0.968 | S. cerevisiae deletion strains, locus YGL167C, strain pmr1, hits give low values 1.02 | S. cerevisiae deletion strains, locus YGL173C, strain kem1, hits give low values 0.948 | S. cerevisiae deletion strains, locus YGL227W, strain vid30, hits give low values 1 | S. cerevisiae deletion strains, locus YGL240W, strain doc1, hits give low values 0.999 | S. cerevisiae deletion strains, locus YGL248W, strain PDE1, hits give low values 1.02 | S. cerevisiae deletion strains, locus YGL253W, strain hxk2, hits give low values 1.01 | S. cerevisiae deletion strains, locus YGR135W, strain pre9, hits give low values 1.02 | S. cerevisiae deletion strains, locus YGR252W, strain gcn5, hits give low values 0.936 | S. cerevisiae deletion strains, locus YHR013C, strain ard1, hits give low values 1.13 | S. cerevisiae deletion strains, locus YHR027C, strain rpn1, hits give low values 0.991 | S. cerevisiae deletion strains, locus YHR030C, strain SLT2, hits give low values 0.999 and 0.932 | S. cerevisiae deletion strains, locus YHR079C, strain IRE1 (second series), hits give low values 1.01 | S. cerevisiae deletion strains, locus YHR079C, strain IRE1, hits give low values 0.954 | S. cerevisiae deletion strains, locus YHR094C, strain hxt1, hits give low values 1.01 | S. cerevisiae deletion strains, locus YHR129C, strain ARP1, hits give low values 1.01 | S. cerevisiae deletion strains, locus YHR142W, strain chs7, hits give low values 0.981 | S. cerevisiae deletion strains, locus YHR200W, strain rpn10, hits give low values 1 | S. cerevisiae deletion strains, locus YIL066C, strain RNR3, hits give low values 1 | S. cerevisiae deletion strains, locus YIL073C, strain SPO22, hits give low values 1.04 | S. cerevisiae deletion strains, locus YIL125W, strain kgd1, hits give low values 1.01 | S. cerevisiae deletion strains, locus YIR030C, strain dcg1, hits give low values 1 | S. cerevisiae deletion strains, locus YJL092W, strain hpr5, hits give low values 0.989 | S. cerevisiae deletion strains, locus YJL095W, strain BCK1 (second series), hits give low values 1.01 | S. cerevisiae deletion strains, locus YJL095W, strain BCK1, hits give low values 1.02 and 0.938 | S. cerevisiae deletion strains, locus YJL115W, strain asf1, hits give low values 1.02 | S. cerevisiae deletion strains, locus YJL129C, strain trk1, hits give low values 1 | S. cerevisiae deletion strains, locus YJL134W, strain LCB3, hits give low values 1.01 | S. cerevisiae deletion strains, locus YJL154C, strain vps35, hits give low values 1.01 | S. cerevisiae deletion strains, locus YJL164C, strain tpk1, hits give low values 1.02 | S. cerevisiae deletion strains, locus YJL166W, strain qcr8, hits give low values 1 | S. cerevisiae deletion strains, locus YJL168C, strain set2, hits give low values 1.01 | S. cerevisiae deletion strains, locus YJL187C, strain SWE1 (second series), hits give low values 1.02 | S. cerevisiae deletion strains, locus YJR043C, strain POL32, hits give low values 0.991 | S. cerevisiae deletion strains, locus YJR066W, strain TOR1, hits give low values 0.942 | S. cerevisiae deletion strains, locus YKL009W, strain mrt4, hits give low values 0.979 | S. cerevisiae deletion strains, locus YKL068W, hits give low values 1 | S. cerevisiae deletion strains, locus YKL085W, strain MDH1 (second series), hits give low values 0.998 | S. cerevisiae deletion strains, locus YKL085W, strain MDH1, hits give low values 0.998 | S. cerevisiae deletion strains, locus YKL160W, strain elf1, hits give low values 1.02 | S. cerevisiae deletion strains, locus YKR001C, strain vps1, hits give low values 0.937 | S. cerevisiae deletion strains, locus YKR026C, strain gcn3, hits give low values 1.01 | S. cerevisiae deletion strains, locus YKR091W, strain srl3, hits give low values 1.03 | S. cerevisiae deletion strains, locus YLL001W, strain dnm1, hits give low values 0.992 | S. cerevisiae deletion strains, locus YLL026W, hits give low values 0.987 | S. cerevisiae deletion strains, locus YLL041C, strain sdh2, hits give low values 1 | S. cerevisiae deletion strains, locus YLR027C, strain aat2, hits give low values 1 | S. cerevisiae deletion strains, locus YLR039C, strain RIC1, hits give low values 0.874 | S. cerevisiae deletion strains, locus YLR058C, strain SHM2, hits give low values 1.02 | S. cerevisiae deletion strains, locus YLR102C, strain apc9, hits give low values 1 | S. cerevisiae deletion strains, locus YLR113W, strain HOG1, hits give low values 0.965 | S. cerevisiae deletion strains, locus YLR221C, strain rsa3, hits give low values 0.994 | S. cerevisiae deletion strains, locus YLR258W, strain gsy2, hits give low values 1.01 | S. cerevisiae deletion strains, locus YLR262C, strain YPT6, hits give low values 0.904 | S. cerevisiae deletion strains, locus YLR268W, strain sec22, hits give low values 0.991 | S. cerevisiae deletion strains, locus YLR320W, strain mms22, hits give low values 0.959 | S. cerevisiae deletion strains, locus YLR330W, strain CHS5, hits give low values 1 | S. cerevisiae deletion strains, locus YLR342W, strain FKS1 (second series), hits give low values 0.986 | S. cerevisiae deletion strains, locus YLR342W, strain FKS1, hits give low values 0.982 | S. cerevisiae deletion strains, locus YLR357W, strain rsc2, hits give low values 1.08 | S. cerevisiae deletion strains, locus YLR370C, strain arc18, hits give low values 1.01 | S. cerevisiae deletion strains, locus YLR371W, strain rom2, hits give low values 1 | S. cerevisiae deletion strains, locus YLR384C, strain iki3, hits give low values 0.993 | S. cerevisiae deletion strains, locus YLR418C, strain cdc73, hits give low values 1.02 | S. cerevisiae deletion strains, locus YML016C, strain PPZ1, hits give low values 1 | S. cerevisiae deletion strains, locus YML032C, strain rad52, hits give low values 0.981 | S. cerevisiae deletion strains, locus YML120C, strain ndi1, hits give low values 1 | S. cerevisiae deletion strains, locus YML124C, strain tub3, hits give low values 0.994 | S. cerevisiae deletion strains, locus YMR058W, strain fet3, hits give low values 0.965 | S. cerevisiae deletion strains, locus YMR078C, strain ctf18, hits give low values 1.01 | S. cerevisiae deletion strains, locus YMR129W, hits give low values 1.02 | S. cerevisiae deletion strains, locus YMR205C, strain PFK2, hits give low values 0.987 | S. cerevisiae deletion strains, locus YMR223W, strain ubp8, hits give low values 1.01 | S. cerevisiae deletion strains, locus YMR231W, strain pep5, hits give low values 1.02 | S. cerevisiae deletion strains, locus YMR263W, strain SAP30, hits give low values 1.02 | S. cerevisiae deletion strains, locus YMR307W, strain GAS1, hits give low values 0.957 | S. cerevisiae deletion strains, locus YNL067W, strain RPL9B, hits give low values 1.02 | S. cerevisiae deletion strains, locus YNL071W, strain lat1, hits give low values 1.01 | S. cerevisiae deletion strains, locus YNL153C, strain GIM3, hits give low values 1.03 | S. cerevisiae deletion strains, locus YNL183C, strain NPR1, hits give low values 0.896 | S. cerevisiae deletion strains, locus YNL209W, strain ssb2, hits give low values 1 | S. cerevisiae deletion strains, locus YNL233W, strain BNI4, hits give low values 1.01 | S. cerevisiae deletion strains, locus YNL248C, strain rpa49, hits give low values 1.02 | S. cerevisiae deletion strains, locus YNL250W, strain rad50, hits give low values 0.996 | S. cerevisiae deletion strains, locus YNL271C, strain bni1, hits give low values 1.01 | S. cerevisiae deletion strains, locus YNL298W, strain CLA4, hits give low values 0.95 | S. cerevisiae deletion strains, locus YNL307C, strain MCK1, hits give low values 1 | S. cerevisiae deletion strains, locus YNL322C, strain KRE1 (second series), hits give low values 1.06 | S. cerevisiae deletion strains, locus YNL322C, strain KRE1, hits give low values 0.999 | S. cerevisiae deletion strains, locus YNR049C, strain mso1, hits give low values 0.999 | S. cerevisiae deletion strains, locus YNR052C, strain pop2, hits give low values 1 | S. cerevisiae deletion strains, locus YOL012C, strain htz1 1.23 | S. cerevisiae deletion strains, locus YOL147C, strain pex11, hits give low values 0.997 | S. cerevisiae deletion strains, locus YOR001W, strain rrp6, hits give low values 0.991 | S. cerevisiae deletion strains, locus YOR061W, strain CKA2, hits give low values 0.999 | S. cerevisiae deletion strains, locus YOR069W, strain VPS5, hits give low values 1.01 | S. cerevisiae deletion strains, locus YOR070C, strain gyp1, hits give low values 0.993 | S. cerevisiae deletion strains, locus YOR080W, strain dia2, hits give low values 1.02 | S. cerevisiae deletion strains, locus YOR083W, strain WHI5, hits give low values 0.936 | S. cerevisiae deletion strains, locus YOR106W, strain vam3, hits give low values 0.976 | S. cerevisiae deletion strains, locus YOR136W, strain idh2, hits give low values 0.999 | S. cerevisiae deletion strains, locus YOR144C, strain elg1, hits give low values 1 | S. cerevisiae deletion strains, locus YOR184W, strain ser1, hits give low values 0.982 | S. cerevisiae deletion strains, locus YOR231W, strain MKK1, hits give low values 0.937 | S. cerevisiae deletion strains, locus YOR265W, strain rbl2, hits give low values 1.01 | S. cerevisiae deletion strains, locus YOR270C, strain vph1, hits give low values 1.01 | S. cerevisiae deletion strains, locus YOR290C, strain snf2, hits give low values 1.02 | S. cerevisiae deletion strains, locus YOR316C, strain cot1, hits give low values 1.01 | S. cerevisiae deletion strains, locus YPL051W, strain arl3, hits give low values 0.992 | S. cerevisiae deletion strains, locus YPL078C, strain atp4, hits give low values 0.938 | S. cerevisiae deletion strains, locus YPL106C, strain sse1, hits give low values 1.1 | S. cerevisiae deletion strains, locus YPL240C, strain hsp82, hits give low values 1.02 | S. cerevisiae deletion strains, locus YPL256C, strain CLN2, hits give low values 0.968 | S. cerevisiae deletion strains, locus YPR119W, strain clb2, hits give low values 1 | S. cerevisiae deletion strains, locus YPR141C, strain kar3, hits give low values 1 | S. cerevisiae deletion strains, locus YPR163C, strain tif3, hits give low values 1 | S. cerevisiae deletion strains, locus YPR167C, strain met16, hits give low values 0.994 | S. cerevisiae deletion strains, strain wtn01, hits give low values 0.974 | S. cerevisiae strains, strain wild type, hits give low values 1.01
active: S. cerevisiae deletion strains, locus YAL021C, strain ccr4, hits give low values 1.11 [resistant] | S. cerevisiae deletion strains, locus YDR137W, strain rgp1, hits give low values 0.816 | S. cerevisiae deletion strains, locus YDR159W, strain sac3, hits give low values 0.784 | S. cerevisiae deletion strains, locus YDR195W, strain ref2 1.2 [resistant] | S. cerevisiae deletion strains, locus YLR262C, strain YPT6 (second series), hits give low values 0.814 | S. cerevisiae deletion strains, locus YMR125W, strain sto1, hits give low values 1.13 [resistant]
